# HCV inh: qHTS Assay for Inhibitors of Hepatitis C Virus (HCV). Huh7.5.1 HCVcc-Cre infection, luciferase reporter, 44 h. Potency, µM (doses to about 41.8 µM), for inactives: at the highest dose activity change, negative = inhibition, most hits filed as inhibitors. 340,000 tested, 3.4% active. AID 651820, 2012
#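 Reporter virus HCVcc-Cre (~0.5 moi) infects cells exposed to compound; seeding density 1,000 cells/well with 4 h settling beforehand. Luminescence, 15 sec read, taken 44 h post-infection following a 15 min RT substrate incubation.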
# Pf growth 96h: Primary qHTS for delayed death inhibitors of the malarial parasite plastid, 96 hour incubation; AID 504834, 2011; 320,000 tested, 6.9% active; Potency, µM (doses to about 28.7 µM), inactives show top-dose activity change, negative = inhibition, actives largely listed as inhibitors; P. falciparum luciferase reporter growth, 96 h
#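 Plates of compound plus infected erythrocytes (2% hematocrit, 0.05% parasitemia final) incubate 96 hours, 37 C, 5% CO2. Detection reagent added; reduced luminescence from the parasites' luciferase reporter flags inhibition.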
# AMA1-RON2 inh: qHTS for Inhibitors of AMA1-RON; Towards Development of Antimalarial Drug Lead: Primary Screen. Plasmodium falciparum AMA1 (3D7) - RON2 peptide interaction. AlphaScreen AMA1-biotinylated RON2 peptide binding. Potency, µM (series often up to 58.2 µM), for inactives: at the top dose activity change, negative = inhibition, usual class: inhibitors. 360,000 tested, 0.2% active. AID 720542, 2013;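 note: 0% = vehicle wells and -100% = peptide control; nearly all actives have a fitted effect of over 45% in size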
#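 AMA1 (3D7) with his tag at 25 nM final met compounds first, then biotinylated RON2 peptide at 25 nM; detection used donor plus acceptor beads, 10 µg/mL apiece, read by AlphaScreen after 30 min at room temperature.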
# AmpC inh detg: qHTS Inhibitors of AmpC Beta-Lactamase (assay with detergent) | P00811 | AmpC hydrolysis of nitrocefin, absorbance 480 nm, 0.01% Triton | Potency, µM (doses to about 114 µM), inactives show at the top dose activity change, negative = inhibition, hits mostly inhibitors | 370,000 tested, 0.041% active | AID 485294, 2010;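 note: 0% = no-compound wells and -100% = no-enzyme wells; nearly all actives have a fitted effect of over 25% in size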
# Target sequence (P00811 whole entry, looked up): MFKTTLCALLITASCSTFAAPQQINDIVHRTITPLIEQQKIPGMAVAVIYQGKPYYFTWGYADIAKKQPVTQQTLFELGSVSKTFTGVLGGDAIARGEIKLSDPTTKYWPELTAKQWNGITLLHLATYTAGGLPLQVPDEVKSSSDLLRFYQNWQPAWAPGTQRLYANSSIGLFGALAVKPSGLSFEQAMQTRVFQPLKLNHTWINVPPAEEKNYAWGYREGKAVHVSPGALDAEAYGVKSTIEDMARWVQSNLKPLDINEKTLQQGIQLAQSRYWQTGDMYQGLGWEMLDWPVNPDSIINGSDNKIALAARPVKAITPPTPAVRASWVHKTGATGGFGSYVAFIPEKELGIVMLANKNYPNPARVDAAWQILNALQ
#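 AmpC (5.3 nM in the dispensed reagent) in 20 mM phosphate pH 7.0 with 0.01% (detergent screen) or 0.0001% Triton X-100 was preincubated with compounds for 15 min at room temperature. Nitrocefin was then added from an 800 uM solution, and hydrolysis was followed at 480 nm.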
# AmpC no deterg: qHTS Inhibitors of AmpC Beta-Lactamase (assay without detergent); AmpC nitrocefin hydrolysis, absorbance 480 nm, 0.0001% Triton; P00811; 330,000 tested, 0.52% active; Potency, µM (series often up to 57.1 µM), for the others: at the top dose activity change, negative = inhibition, usual class: inhibitors;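 note: plate controls were no compound for no effect and no enzyme for full effect; nearly all actives have a fitted effect of over 20% in size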
#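 AmpC (5.3 nM in the dispensed reagent) in 20 mM phosphate pH 7.0 with 0.01% (detergent screen) or 0.0001% Triton X-100 was preincubated with compounds for 15 min at room temperature. Nitrocefin was then added from an 800 uM solution, and hydrolysis was followed at 480 nm.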
# Pf growth 48h: Primary qHTS for delayed death inhibitors of the malarial parasite plastid, 48 hour incubation; P. falciparum luciferase growth in erythrocytes, 48 h; Potency, µM (series often up to 28.7 µM), for inactives: at the top dose activity change, negative = inhibition, most hits filed as inhibitors; 310,000 tested, 5.9% active; AID 504832, 2011
#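 Growth was read as firefly luciferase luminescence after a 48 h, 37 C, 5% CO2 exposure of compounds to reporter-bearing P. falciparum cultures (0.1% parasitemia, 2% hematocrit final) in Albumax-supplemented RPMI 1640.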
# * hit, by the source's call; ? = inconclusive; nt = not tested or not shown; [ ] = dose if it differs, or a comment. Hits are enriched below; roughly 11% of the tested compounds scored in any of these assays. Calls come from the whole dose curve; as a rule, active = well fitted curve in the direction sought with a large enough effect; inconclusive = small, poorly fitted or top-dose-only effect, or another doubt; inactive = no such curve, though single readings can be large; an effect the other way counts as inactive or inconclusive. Unless noted, % is set by controls: 0 for no effect and ±100 for the full control effect; potency is the fitted concentration of half-maximal effect.
SMILES,HCV inh,Pf growth 96h,AMA1-RON2 inh,AmpC inh detg,AmpC no deterg,Pf growth 48h
Cc1ccc(C(C)NC(=S)NC2CCCCC2)cc1C (stereo not drawn),nt,10µM*,nt,-6%,-38%,10µM*
CN(c1ccccc1C(=O)NCc1ccccn1)S(C)(=O)=O,4%,nt,7%,-1%,-13%,15µM*
CC1=C(C(=O)OCc2ccccc2)C(c2ccc(C)o2)C2=C(CCCC2=O)N1 (stereo not drawn),?,85%,-17%,0%,23%,12µM*
C[C@@H]1CC=C[C@H]2[C@H]1C(=O)N(Cc1ccccc1)[C@H]2c1ccc(/C=C/c2ccccc2)cc1F,0%,?,-6%,-1%,-10%,10µM*
CC(C)CCCC(C)NC(=O)c1cc(S(=O)(=O)N2CCCCC2)ccc1N1CCOCC1 (stereo not drawn),11µM*,9.3µM*,21%,0%,238%,?
O=C1N=C(N2CCC(Cc3ccccc3)CC2)S/C1=C/c1cn[nH]c1-c1ccccc1,?,?,8%,-9%,-53%,?
CCOc1cc(/C=C2\CCC/C(=C\c3cc(Cl)c(O)c(OCC)c3)C2=O)cc(Cl)c1O,?,3.3µM*,-2%,?,-23%,?
COc1ccc(Cl)cc1NC(=O)NCCn1c(=O)oc2ccc(C)cc21,nt,nt,nt,15%,nt,nt
O=C(NCCCN1CCN(c2ccc(F)cc2)CC1)c1ccc2nc(Cc3ccccc3)oc2c1,nt,nt,nt,-8%,nt,nt
CCn1c(=O)c2cc(C(=O)NCCN(C)C)sc2c2ccccc21,10µM*,0%,6%,-1%,6%,-4%[0.00184 µM]
Cc1cc(C)c(NC(=O)CSc2nccn2C)c(C)c1,9%,0.074µM*,-14%,-1%,-5%,15%
COc1ccc(CCNc2nc(-c3cccnc3)nc3ccccc23)cc1OC,10µM*,?,-10%,-9%,21%,15µM*
Cn1c2ccccc2c(=O)c2cc(C#Cc3cccc(N)c3)ccc21,?,-2%,12%,-2%,-37%,15%
Cc1cc(C)n(CCc2nc3c4ccccc4nc(N4CCN(c5ccc(F)cc5)CC4)n3n2)n1,nt,nt,nt,25%,nt,nt
COc1cc(CC(=O)Nc2cccc(S(=O)(=O)N(C)c3ccccc3)c2)cc(OC)c1OC,10µM*,nt,2%,nt,-10%,nt
O=C(COc1ccccc1)Nc1ccccc1N1CCCCC1,?,4%,18%,?,0%,?
CCOC(=O)c1nnn(CC(=O)Nc2cc(C)cc(C)c2)c1C(=O)OCC,nt,nt,nt,10%,nt,nt
Cc1ccc2cc(CCNC(=O)C(=O)c3c(C)[nH]c4ccccc34)c(=O)[nH]c2c1,7%,-26%,-16%,1%,16%,?
O=C(NCC1CCN(Cc2ccccc2Cl)CC1)c1cc2ccc3cccnc3c2[nH]1,nt,nt,nt,14%,nt,nt
CCCCOC(=O)c1ccc(NC(=O)Cc2coc3ccc(C(C)C)cc23)cc1,nt,nt,nt,24%,nt,nt
Cc1cccc(-c2nc(Nc3ccc(N4CCOCC4)cc3)c3ccccc3n2)c1,?,?,-19%,1%,5%,9.3µM*
Clc1cccc(Cl)c1/C=N\Nc1nccs1,-14%,9.3µM*,11%,-1%,-23%,?
Cc1ccc(C)c2sc(N3CCN(C(=O)C(C)(C)C)CC3)nc12,nt,nt,nt,-1%,nt,nt
Fc1ccc(N2CCN(c3nc4ccccc4c4nc(-c5cccnc5)nn34)CC2)cc1,nt,nt,nt,18%,nt,nt
Cc1nc(SCC(=O)NC(C)(C#N)C2CC2)c2c(-c3cccs3)csc2n1 (stereo not drawn),10µM*,?,16%,-15%,-28%,-16%
SMILES,HCV inh,Pf growth 96h,AMA1-RON2 inh,AmpC inh detg,AmpC no deterg,Pf growth 48h
COc1cc(CSc2ncc(CO)n2Cc2ccc(C)cc2)cc(OC)c1,nt,nt,nt,19%,nt,nt
Cc1cc(C)cc(NC(=S)Nc2cccc3cnccc23)c1,-30%,?,15%,-2%,-33%,2.1µM*
Cc1nn(Cc2ccc(Cl)cc2)c(C)c1NC(=O)c1cc(C(C)C)on1,11µM*,8%,0%,-13%,76%,-14%
Cc1cccc(Oc2sc(C(=O)c3ccccc3)c(N)c2C#N)c1,10µM*,-25%,-3%,-2%,-25%,-5%
Cc1ccc(NC(=O)c2ccc3c(c2)NC(=O)c2ccccc2S3)c(Cl)c1,nt,nt,nt,6%,nt,nt
N#Cc1c(/N=C/c2cccs2)sc2c1CCCCC2,10µM*,nt,?,-14%,-25%,354%
COc1cc(OC)cc(C(=O)NNC(=O)CCNS(=O)(=O)c2ccc(C)c(C)c2)c1,-2%,0%,37%,?,-22%,14%
CC(Oc1ccccc1)C(=O)Nc1c2c(nn1-c1ccccc1)CS(=O)(=O)C2 (stereo not drawn),25%,37%,7%,7%,-15%,14%
Cc1cccc(C)c1NC(=S)N(CCN(C)C)Cc1cccs1,5%,?,8%,?,-11%,-3%
c1ccc(OCc2nn3c(-c4cccnc4)nnc3s2)cc1,15%,12µM*,8%,-13%,16%,?
O=C(Nc1ccc(Cl)c([N+](=O)[O-])c1)c1ccc(NCCCN2CCOCC2)c([N+](=O)[O-])c1,2.2µM*,?,25%,-14%,-19%,15µM*
COc1ccccc1N1CCN(C(=O)CSc2nnc3n2C(C)(C)Cc2ccccc2-3)CC1,6.3µM*,0%,6%,?,95%,?
COc1cc(NC(=O)Cc2nn(C)c(=O)c3ccccc23)cc(OC)c1,10µM*,207%,-4%,-10%,-8%,?
COc1ccccc1CNC(=O)C1CCN(c2nc3ccc(Cl)cc3[nH]2)CC1,nt,nt,nt,5%,nt,nt
Cc1ccc2c(=O)c(C(=O)c3ccc(F)cc3)cn(CC(=O)Nc3ccc4c(c3)OCCO4)c2n1,nt,nt,nt,21%,nt,nt
Cc1cc(NCCCN)nc(-c2ccccc2O)n1,10µM*,nt,-2%,9%,-19%,-8%
CCOc1ccc(NC(=O)c2ccc(NC(=O)c3cn4c5c(c(N6CCN(C)CC6)c(F)cc5c3=O)OCC4C)cc2)cc1 (stereo not drawn),-28%,2.6µM*,12%,-12%,-1%,2.3µM*
Cn1c(=O)c2c(nc(N3CCOCC3)n2Cc2c(F)cccc2Cl)n(C)c1=O,0%,1%,5%,-12%,-3%,5%

# Bioassay records from PubChem.
